Assay results reported in PubChem BioAssay (NCATS).
Inconclusive results are not listed. A number with no mark means an inactive call. Active and inactive are the calls of the source. Calls come from the whole dose curve; as a rule, active = well fitted activation curve with a large enough effect; inconclusive = small, poorly fitted or top-dose-only effect; inactive = flat fitted curve, though single readings scatter.

Experiment: Primary redox qHTS assay for identification of artifact compounds. (AID 1845223);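 for redox activity (% of DA3003): 0% = DMSO and 100% = reference compound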
Conditions: Amplex Red/HRP redox cycling with DTT, fluorescence; series mostly up to 53.8 µM; redox activity (% of DA3003): at the top concentration
Outline: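 Redox-cycling detection via DTT (250 uM final) oxidation coupled to Amplex Red (25 uM)/HRP (250 mU/mL) in HBSS. 15 min preincubation plus 30 min after DTT, room temperature. Ex/Em 525/598 nm; 4-parameter Hill fit against DMSO and 10 uM DA3003.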
Potency is the fitted concentration of half-maximal effect.

With `Cc1nn(C)c2c1C(c1ccc(C(F)(F)F)cc1)C(C#N)=C(N)O2` (stereo not drawn) the Potency was 4.23 µM (active).

Work on `C=C[C@@]1(C)CC(=O)C2[C@](C)(O1)[C@@H](OC(C)=O)[C@@H](O)[C@H]1C(C)(C)CCC[C@]21C` (stereo partly drawn) yielded a redox activity (% of DA3003) of 11% [at 11.5 µM].

Going from `COc1cc(/C=C/C(=O)O[C@H]2[C@H](OC(=O)/C=C/c3cc(OC)c(O)c(OC)c3)O[C@H](CO[C@@H]3O[C@H](CO)[C@@H](O)[C@H](O)[C@H]3O)[C@@H](O)[C@@H]2O)ccc1O` to `C[C@]1(O)CC[C@@H]2C(C(=O)O)=CO[C@@H](O[C@@H]3O[C@H](COC(=O)c4ccc(O)cc4)[C@@H](O)[C@H](O)[C@H]3O)[C@@H]21`, the “redox activity (% of DA3003)” value rises from -10.7% [at 25.6 µM] to -9.85% [at 25.6 µM].

With `CCOc1cc2ncc(C#N)c(Nc3ccc(OCc4ccccn4)c(Cl)c3)c2cc1NC(=O)/C=C/CN(C)C` the “redox activity (% of DA3003)” value was -4.96% [at 25.6 µM].

Going from `CCCCN(CCCC)C(=O)CN1C[C@H](c2ccc3c(c2)OCO3)[C@@H](C(=O)O)[C@@H]1c1ccc(OC)cc1` to `CC1=CC(=O)OC(C)(CC(C)(O)C(=O)O)C1` (stereo not drawn), the “redox activity (% of DA3003)” value falls from 11.7% to -15.5%.

With `CC1CCC2C(C)(C)CC(C)(CO)C2(O)C1C(=O)O` (stereo not drawn) the “redox activity (% of DA3003)” value was -13.3%.
